Source: PubChem BioAssay (NCATS)
Records with an inconclusive call do not appear. A call without a number means that no potency is given here. The source made the active and inactive calls. The call rests on the fitted dose curve; in most records, active means well fitted inhibition curve with a large enough effect; inconclusive means small, poorly fitted or top-dose-only effect, or effect the other way; inactive means flat fitted curve, though single readings scatter.

Target: ATP-dependent 6-phosphofructokinase (Trypanosoma brucei brucei) (UniProt O15648)
Assay: qHTS Assay to Find Inhibitors of T. brucei phosphofructokinase: hit validation (AID 492961);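 further: luminescence reports ADP formed as PFK phosphorylates fructose-6-phosphate with ATP; series mostly up to about 51 µM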
How it was run: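 Reaction: 0.1 M triethanolamine pH 8.0, 5 mM MgCl2, F6P 0.5 mM, ATP 0.1 mM, PFK 1.25 nM, 45 min RT. Read-out: ADP-Glo luminescence. Analysis: concentration-response fits, classed by r2 and efficacy.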

Chain of ATP-dependent 6-phosphofructokinase (Trypanosoma brucei brucei) (O15648 whole entry, looked up): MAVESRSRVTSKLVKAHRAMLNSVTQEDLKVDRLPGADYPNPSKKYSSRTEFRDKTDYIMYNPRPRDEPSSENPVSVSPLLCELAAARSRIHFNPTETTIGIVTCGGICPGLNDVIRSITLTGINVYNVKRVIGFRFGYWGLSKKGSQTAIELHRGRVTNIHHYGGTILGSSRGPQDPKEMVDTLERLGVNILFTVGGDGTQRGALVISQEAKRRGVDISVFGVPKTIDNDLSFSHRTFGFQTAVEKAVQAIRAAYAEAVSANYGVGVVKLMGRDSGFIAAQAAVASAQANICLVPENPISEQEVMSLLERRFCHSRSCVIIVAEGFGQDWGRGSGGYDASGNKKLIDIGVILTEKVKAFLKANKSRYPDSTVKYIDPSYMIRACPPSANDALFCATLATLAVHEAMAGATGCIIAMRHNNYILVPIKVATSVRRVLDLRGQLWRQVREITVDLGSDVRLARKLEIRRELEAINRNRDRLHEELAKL

Compound | Potency
CN(Cc1ccccc1)Cc1ccccc1 | inactive
CC1=CC(=O)NS(=O)(=O)O1 | inactive
CCOc1ccc(NC(=S)Nc2ccc(OCC)cc2)cc1 | inactive
CC(O)CN(C)C (centres undefined) | inactive
O=C(O)COc1ccccc1/C=N/NC(=O)c1ccncc1 | inactive
O=C(O)/C=C/c1ccccc1 | inactive
CN1CCc2c(c3ccccc3n2Cc2ccccc2)C1 | inactive
COc1ccc2c(c1)OC(C)(C)C(c1ccccc1)C2c1ccc(OCCN2CCCC2)cc1 (centres undefined) | inactive
CCN(CC)C(=O)c1cccnc1 | inactive
OCC1(CO)COC(C(Cl)(Cl)Cl)OC1 | inactive
CCCOc1cc(N)ccc1C(=O)OCCN(CC)CC | inactive
CC(=O)Nc1ccc(OC(=O)c2ccccc2O)cc1 | inactive
CCCCCc1ccc(C)cc1O | inactive
NCC[C@H](O)C(=O)N[C@@H]1C[C@H](N)[C@@H](O[C@H]2O[C@H](CN)CC[C@H]2N)[C@H](O)[C@H]1O[C@H]1O[C@H](CO)[C@@H](O)[C@H](N)[C@H]1O | inactive
CCOC(=O)C1=C(COCCN)NC(C)=C(C(=O)OC)C1c1ccccc1Cl (centres undefined) | inactive
Cn1c(O)c(N=NC(N)=S)c2ccccc21 | inactive
CNC(=O)[C@H](Cc1c[nH]c2ccccc12)NC(=O)[C@@H](CC(=O)NO)CC(C)C | inactive

Compound | Potency
CN=C1C=CC(=C(c2ccc(N(C)C)cc2)c2ccc(N(C)C)cc2)C=C1 | inactive
N[C@H](CC(=O)O)C(=O)O | inactive
FC(F)(F)C(F)(F)C(F)(F)C(F)(F)C(F)(F)C(F)(F)F | inactive
O=C(CCCN1CCN2CCCC2C1)c1ccc(F)cc1 (centres undefined) | inactive
CCOC(=O)c1c[nH]c2cc(OCC(C)C)c(OCC(C)C)cc2c1=O | inactive
NC(=O)[C@H]1O[C@@H](O)[C@H](O)[C@@H](O)[C@@H]1O | inactive
Cc1c(C)c2c(c(C)c1OC(=O)CCC(=O)O)CC[C@@](C)(CCC[C@H](C)CCC[C@H](C)CCCC(C)C)O2 | inactive
CCCC(CCC)C(=O)OC1C[C@H]2CC[C@@H](C1)[N+]2(C)C (some centres undefined) | inactive
CC1C(=O)CC2C3(C)CCC2(C(C)C(=O)O)C(=O)C13 (centres undefined) | inactive
Nc1ncnc2c1ncn2CCOCP(=O)(O)O | inactive
Nc1nc(=O)n([C@@H]2CS[C@H](CO)O2)cc1F | inactive
COc1ccc2nc(NC(=O)Nc3ccccc3)sc2c1 | inactive
CC(CNC(=O)c1cccnc1)NC(=O)c1cccnc1 (centres undefined) | inactive
O=[N+]([O-])c1c(Cl)cccc1-c1c[nH]cc1Cl | inactive
O=C(CCCCCCCCCCCCC1CCCC1)Nc1ccc(S(=O)(=O)c2ccc(NC(=O)CCCCCCCCCCCCC3CCCC3)cc2)cc1 | inactive
CO | inactive
CNC(=O)OCc1cccc(COC(=O)NC)n1 | inactive
